Measured values: PubChem BioAssay (NCATS)
Results filed as inconclusive are left out. The source made the active and inactive calls. Unless noted, calls follow the shape of the dose curve; as a rule, active = well fitted curve in the direction sought with a large enough effect; inconclusive = small, poorly fitted or top-dose-only effect, or another doubt; inactive = no such curve, though single readings can be large; an effect the other way counts as inactive or inconclusive.

Columns and labels:
[1] = qHTS for Inhibitors of Plasmodium falciparum (DD2) proliferation (AID 504314); also: potency is read from the fitted curve at half-maximal effect;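 as to activity, negative = inhibition: parasite DNA measured by SYBR Green fluorescence after red cell lysis; plate controls were DMSO vehicle for no effect and artemisinin wells for full effect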
Outline: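 Quantitative HTS growth inhibition: SYBR Green I binding to parasite DNA after 72 h drug exposure of infected erythrocytes (0.3% parasitemia, 2.5% hematocrit). Signals normalized per plate to inhibitor and vehicle wells.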

[2] = qHTS for Inhibitors of Plasmodium falciparum (7G8) proliferation (AID 504316); also: nearly all actives have a fitted effect of over 65% in size; also: potency is read from the fitted curve at half-maximal effect;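 as to activity change, negative = inhibition: series mostly up to about 6.7 µM; 0% = DMSO vehicle and -100% = 0.29 µM artemisinin full kill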
Outline: (§1)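 Erythrocytes infected with P. falciparum line (0.3% parasitemia, 2.5% hematocrit final) incubated with compounds 72 h at 37 °C, 5% CO2; SYBR Green lysis buffer added, fluorescence read next day. Normalized to 0.29 uM artemisinin and DMSO.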

[3] = qHTS for Inhibitors of Plasmodium falciparum (CP250) proliferation (AID 504320);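 also: plate controls were DMSO vehicle for no effect and 0.29 µM artemisinin control for full effect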
Outline: as §1

[4] = biological target: Atrial natriuretic peptide receptor 1 (Homo sapiens) (UniProt P16066); test: Natriuretic polypeptide receptor (hNpr1) antagonism - Pilot CMLD screen (AID 1347052; calls by dose curve;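 also: HEK293 cells with hNpr1 stimulated by hNppA peptide at 0.1 nM; cGMP level read as GloSensor luciferase luminescence after agonist stimulation; series mostly up to about 9.2 µM; % is scaled to controls: 0 for no effect and ±100 for the full control effect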)
[5] = qHTS for Inhibitors of Plasmodium falciparum (HB3) proliferation (AID 504318); also: nearly all actives have a fitted effect of over 60% in size; also: potency is read from the fitted curve at half-maximal effect;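 as to activity change, negative = inhibition: 0% = DMSO vehicle and -100% = artemisinin control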
Outline: as §1

[6] = biological target: Cytochrome P450 2C9 (Homo sapiens) (UniProt P11712); test: qHTS Assay for Inhibitors and Substrates of Cytochrome P450 2C9 (AID 883); also: % is scaled to controls: 0 for no effect and ±100 for the full control effect; nearly all actives have a fitted effect of over 60% in size
Outline: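 10nM CYP2C9 + 100uM Luciferin-H (=KM), 25mM KPO4; cpd 10 min 37C; NADPH regen, 60 min 37C; stop/detect with P450 Glo-Buffer 20 min; luminescence. Norm. to 57uM sulphaphenazole as full inhibition.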

[7] = biological target: Cytochrome P450 3A4 (Homo sapiens) (UniProt P08684); test: qHTS Assay for Inhibitors and Substrates of Cytochrome P450 3A4 (AID 884); also: series mostly up to about 57 µM; % is scaled to controls: 0 for no effect and ±100 for the full control effect; nearly all actives have a fitted effect of over 50% in size
Outline: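 20 nM human CYP3A4 with 25 uM Luciferin-PPXE (at KM) in 200 mM KPO4, preincubated 10 min with compound; NADPH regeneration started a 60 min RT reaction. Luciferin detected by luminescence, normalized to 57 uM ketoconazole as full inhibition.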

[8] = biological target: Cytochrome P450 2D6 (Homo sapiens) (UniProt P10635); test: qHTS Assay for Inhibitors and Substrates of Cytochrome P450 2D6 (AID 891);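 also: luciferin methyl ether substrate demethylated by CYP2D6 with NADPH regeneration; % is scaled to controls: 0 for no effect and ±100 for the full control effect; nearly all actives have a fitted effect of over 60% in size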
Outline: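 Human CYP2D6 (5 nM) with 30 uM Luciferin-ME EGE (at Km) in 100 mM KPO4, compound preincubated 10 min, then NADPH regeneration system for 60 min at room temperature. Luciferin read by luminescence; normalized to 1.43 uM quinidine.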

[9] = biological target: Cytochrome P450 2C19 (Homo sapiens) (UniProt P33261); test: qHTS Assay for Inhibitors and Substrates of Cytochrome P450 2C19 (AID 899); also: % is scaled to controls: 0 for no effect and ±100 for the full control effect; nearly all actives have a fitted effect of over 60% in size
Outline: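 Luminescent read-out of luciferin formed from Luciferin-H EGE (10uM, equal to KM). Enzyme 5nM in 50mM KPO4; compound added, 10 min at 37C, then NADPH regenerating system for 60 min at 37C. Full inhibition defined by 57uM ketoconazole.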

[10] = qHTS for Inhibitors of Plasmodium falciparum (GB4) proliferation (AID 504315); also: nearly all actives have a fitted effect of over 50% in size; also: potency is read from the fitted curve at half-maximal effect;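 as to activity change, negative = inhibition: 0% = DMSO vehicle and -100% = 0.29 µM artemisinin control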
Outline: as §1

Chain of Atrial natriuretic peptide receptor 1 (Homo sapiens) (P16066 whole entry, looked up): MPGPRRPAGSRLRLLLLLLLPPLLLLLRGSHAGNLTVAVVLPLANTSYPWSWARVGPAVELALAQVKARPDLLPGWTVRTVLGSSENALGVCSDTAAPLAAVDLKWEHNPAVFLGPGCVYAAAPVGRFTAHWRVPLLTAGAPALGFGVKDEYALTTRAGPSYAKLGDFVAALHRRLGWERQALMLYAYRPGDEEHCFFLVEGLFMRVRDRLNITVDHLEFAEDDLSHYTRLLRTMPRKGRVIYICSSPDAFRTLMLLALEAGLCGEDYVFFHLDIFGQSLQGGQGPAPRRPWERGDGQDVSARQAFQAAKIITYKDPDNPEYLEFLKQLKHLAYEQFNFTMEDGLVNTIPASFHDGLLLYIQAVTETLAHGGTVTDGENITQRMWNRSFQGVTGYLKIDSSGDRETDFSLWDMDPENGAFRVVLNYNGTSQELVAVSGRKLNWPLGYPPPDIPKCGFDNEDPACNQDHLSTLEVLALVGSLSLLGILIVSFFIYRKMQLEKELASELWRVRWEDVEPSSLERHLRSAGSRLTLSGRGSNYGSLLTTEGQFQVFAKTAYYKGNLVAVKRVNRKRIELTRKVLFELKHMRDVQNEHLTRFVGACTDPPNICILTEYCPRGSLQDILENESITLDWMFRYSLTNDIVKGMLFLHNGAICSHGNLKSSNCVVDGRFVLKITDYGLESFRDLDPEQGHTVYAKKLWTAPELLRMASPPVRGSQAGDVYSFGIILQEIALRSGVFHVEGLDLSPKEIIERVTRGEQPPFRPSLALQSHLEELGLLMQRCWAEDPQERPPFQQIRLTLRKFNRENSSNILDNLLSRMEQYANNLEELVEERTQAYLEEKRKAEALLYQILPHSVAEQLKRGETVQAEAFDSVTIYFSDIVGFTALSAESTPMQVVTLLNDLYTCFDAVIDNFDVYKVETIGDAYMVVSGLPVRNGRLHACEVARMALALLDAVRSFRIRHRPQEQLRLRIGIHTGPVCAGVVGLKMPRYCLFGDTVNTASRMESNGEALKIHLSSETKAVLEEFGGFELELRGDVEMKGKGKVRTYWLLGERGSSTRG
Chain of Cytochrome P450 3A4 (Homo sapiens) (P08684 whole entry, looked up): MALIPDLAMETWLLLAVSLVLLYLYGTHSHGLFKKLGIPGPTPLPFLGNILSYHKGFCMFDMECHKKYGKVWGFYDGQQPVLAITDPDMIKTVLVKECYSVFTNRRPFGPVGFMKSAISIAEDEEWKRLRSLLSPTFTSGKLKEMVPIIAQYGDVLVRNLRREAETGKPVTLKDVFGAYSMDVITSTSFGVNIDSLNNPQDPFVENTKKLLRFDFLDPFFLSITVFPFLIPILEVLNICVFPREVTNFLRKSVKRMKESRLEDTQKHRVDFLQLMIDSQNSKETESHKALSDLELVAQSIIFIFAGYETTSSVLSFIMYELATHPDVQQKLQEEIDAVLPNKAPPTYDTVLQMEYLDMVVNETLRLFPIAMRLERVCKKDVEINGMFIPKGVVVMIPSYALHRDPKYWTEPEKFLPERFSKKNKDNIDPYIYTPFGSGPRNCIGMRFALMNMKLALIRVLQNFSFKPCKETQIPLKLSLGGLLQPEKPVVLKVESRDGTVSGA
Chain of Cytochrome P450 2C9 (Homo sapiens) (P11712 whole entry, looked up): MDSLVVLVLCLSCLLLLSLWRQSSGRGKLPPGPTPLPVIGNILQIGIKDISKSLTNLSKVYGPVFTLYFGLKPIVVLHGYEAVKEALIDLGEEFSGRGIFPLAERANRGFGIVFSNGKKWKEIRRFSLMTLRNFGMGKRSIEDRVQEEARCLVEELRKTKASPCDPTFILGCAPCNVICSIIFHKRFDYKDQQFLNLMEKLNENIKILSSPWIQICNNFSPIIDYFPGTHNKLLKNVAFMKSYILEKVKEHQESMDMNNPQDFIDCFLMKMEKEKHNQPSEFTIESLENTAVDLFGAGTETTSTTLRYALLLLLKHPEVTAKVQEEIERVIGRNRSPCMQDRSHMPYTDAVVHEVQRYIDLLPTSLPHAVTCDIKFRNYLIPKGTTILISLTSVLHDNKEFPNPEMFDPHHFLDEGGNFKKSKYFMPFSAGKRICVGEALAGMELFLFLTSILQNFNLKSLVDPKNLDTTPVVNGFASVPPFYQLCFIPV
Chain of Cytochrome P450 2C19 (Homo sapiens) (P33261 whole entry, looked up): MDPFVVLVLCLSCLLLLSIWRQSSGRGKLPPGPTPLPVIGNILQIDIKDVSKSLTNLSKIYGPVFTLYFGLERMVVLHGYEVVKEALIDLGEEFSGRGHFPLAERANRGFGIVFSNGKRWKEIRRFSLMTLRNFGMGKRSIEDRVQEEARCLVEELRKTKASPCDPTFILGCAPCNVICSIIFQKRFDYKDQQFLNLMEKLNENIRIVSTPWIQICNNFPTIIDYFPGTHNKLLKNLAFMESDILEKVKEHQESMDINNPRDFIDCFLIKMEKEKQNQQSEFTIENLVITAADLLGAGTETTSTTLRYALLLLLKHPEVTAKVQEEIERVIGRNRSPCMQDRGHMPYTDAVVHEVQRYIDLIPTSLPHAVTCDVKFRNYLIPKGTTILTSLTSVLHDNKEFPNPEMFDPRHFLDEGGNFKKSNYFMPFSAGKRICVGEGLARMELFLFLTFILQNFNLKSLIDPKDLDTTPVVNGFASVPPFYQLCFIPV
Chain of Cytochrome P450 2D6 (Homo sapiens) (P10635 whole entry, looked up): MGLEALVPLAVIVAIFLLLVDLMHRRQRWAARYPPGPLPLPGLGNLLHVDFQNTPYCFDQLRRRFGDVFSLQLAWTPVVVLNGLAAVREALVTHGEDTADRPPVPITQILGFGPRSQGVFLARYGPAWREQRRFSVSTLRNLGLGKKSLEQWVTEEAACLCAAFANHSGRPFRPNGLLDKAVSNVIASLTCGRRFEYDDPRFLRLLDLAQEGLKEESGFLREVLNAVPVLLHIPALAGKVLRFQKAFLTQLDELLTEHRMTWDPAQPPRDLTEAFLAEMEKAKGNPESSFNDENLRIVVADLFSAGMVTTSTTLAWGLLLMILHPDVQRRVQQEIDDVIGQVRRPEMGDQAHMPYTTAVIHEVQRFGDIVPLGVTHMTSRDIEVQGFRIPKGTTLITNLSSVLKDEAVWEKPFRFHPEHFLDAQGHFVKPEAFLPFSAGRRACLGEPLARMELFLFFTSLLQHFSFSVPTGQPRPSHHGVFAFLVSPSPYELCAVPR

CCN1C(=NCC(C)C)N[C@@H](CCc2ccccc2)[C@H](C(=O)OC)[C@H]1C
inactive: Potency [1] | Potency [2] | Potency [3] | Potency [4]

COc1ccc(COC(=O)NN=C2C[C@@H](O)[C@@H](O)[C@@H]3[C@H]4C(=O)N(Cc5ccccc5)C(=O)[C@@H]4CC[C@@H]23)cc1
inactive: Potency [1] | Potency [2] | Potency [3] | Potency [4]

COc1cc2c(cc1OC)[C@@H]1O[C@](CCCCN3C(=O)c4ccccc4C3=O)(C2)OC2=C1C(=O)OC1(CCCCC1)C2
inactive: Potency [3] | Potency [4]
active: Potency [1] 1.69 µM | Potency [5] 1.9 µM

CC1(O)C(=O)C=C2C=C(CCCCOCc3ccccc3)OC=C2C1=O (stereo not given)
inactive: activity change, negative = inhibition [6] -27.6% [at 11.4 µM] | activity change, negative = inhibition [7] -25.3% [at 11.4 µM] | activity change, negative = inhibition [8] -3.73% [at 11.4 µM] | activity, negative = inhibition [9] -23.3% [at 11.4 µM] | Potency [1] | Potency [2] | Potency [3] | Potency [4]

COC(=O)CC=C[C@@H](C)[C@@H](C=NOCC[C@@H]1C=C[C@H](OC(C)=O)[C@@H](COC(C)=O)O1)NS(=O)(=O)c1ccc(C)cc1
inactive: Potency [1] | Potency [2] | Potency [3] | Potency [4]

COc1ccc(C(=O)Oc2cc(OC)cc(OC)c2C(C)=O)cc1
inactive: activity change, negative = inhibition [6] 19.9% [at 11.4 µM] | activity change, negative = inhibition [7] -16.9% [at 11.4 µM] | activity, negative = inhibition [9] 27.9% [at 11.4 µM] | Potency [1] | Potency [2] | Potency [5] | Potency [3] | Potency [4]

O=C(NN=C1C[C@@H](O)[C@H](O)[C@H]2[C@@H]3C(=O)N(Cc4ccc5c(c4)OCO5)C(=O)[C@@H]3CC[C@H]12)OCc1ccccc1
inactive: Potency [1] | Potency [5] | Potency [4]

CC(=O)OC[C@H]1O[C@@H](ON=CC[C@@H]2C=C[C@@H](OC(C)=O)[C@@H](COC(C)=O)O2)[C@@H](OC(C)=O)[C@@H](OC(C)=O)[C@@H]1OC(C)=O
inactive: Potency [1] | Potency [2] | Potency [3] | Potency [4]

C=C(C)C1CC23C(=O)[C@]4(C(=O)c5ccccc5)C[C@@]5(C)CCC(CC2C1(C)C)(C4=O)[C@@]35OC (stereo not given in full)
inactive: Potency [1]

CCN1C(=NCCc2ccc(Br)cc2)NC(c2ccccc2)C(C(=O)OC)=C1C (stereo not given)
inactive: Potency [10] | Potency [2] | Potency [5] | Potency [3] | Potency [4]

COC(=O)N1C(c2ccccc2)=Cc2ccccc2C1CC(C)=O (stereo not given)
inactive: Potency [10] | Potency [2] | Potency [5] | Potency [3] | Potency [4]

CCOC(=O)CN1C(=O)N(CC)C(C)=C(C(=O)OC)C1c1ccccc1 (stereo not given)
inactive: Potency [10] | Potency [2] | Potency [5] | Potency [3] | Potency [4]

COC(=O)CCC(=O)OC1(C)C(=O)C=C2C=C3CCCN3C=C2C1=O (stereo not given)
inactive: Potency [10] | Potency [2] | Potency [5] | Potency [3] | Potency [4]

COc1ccc(C2=CC3=C(Br)C(=O)C(C)(O)C(=O)C3=CO2)cc1 (stereo not given)
inactive: Potency [10] | Potency [2] | Potency [5] | Potency [3] | Potency [4]

COCCN1C(=O)C2=C(C1=O)C1N(C)c3ccccc3[C@@]13C[C@@H](CO)N(S(=O)(=O)c1ccc(OC)cc1)C3=N2 (stereo not given in full)
inactive: Potency [10] | Potency [2] | Potency [5] | Potency [3] | Potency [4]

O=C1[C@@H]2[C@H]3[C@H](O)[C@H](O)CC(=NOC[C@@H](O)COCc4ccco4)[C@@H]3CC[C@H]2C(=O)N1C[C@@H]1CCCO1
inactive: Potency [10] | Potency [2] | Potency [5] | Potency [3] | Potency [4]

COC(=O)N[C@H](CC(C)=O)c1ccc(F)cc1
inactive: Potency [10] | Potency [2] | Potency [5] | Potency [3] | Potency [4]

CCOC(=O)NN=Cc1ccccc1-c1cc(OC)ccc1OC
inactive: Potency [10] | Potency [2] | Potency [5] | Potency [3] | Potency [4]

COc1cccc(O[C@H]2C=C[C@@H](c3ccccc3)O[C@H]2CO)c1
inactive: Potency [10] | Potency [2] | Potency [5] | Potency [3] | Potency [4]

COC(=O)CCC(=O)OC1(C)C(=O)C2=COC(c3ccc(OC)cc3)=CC2=C(Br)C1=O (stereo not given)
inactive: Potency [10] | Potency [2] | Potency [5] | Potency [3] | Potency [4]

CC(C)=CCN1C(=O)[C@]2(OCCC=C[C@H]2C)c2c(Br)cccc21
inactive: Potency [10] | Potency [2] | Potency [5] | Potency [3] | Potency [4]

O=C1C2=C(C(=O)c3ccccc31)[C@H]1O[C@](CCCCN3C(=O)c4ccccc4C3=O)(Cc3ccccc31)O2
active: Potency [10] 1.69 µM | Potency [2] 1.69 µM | Potency [5] 1.69 µM
inactive: Potency [3] | Potency [4]

C=CCOC(=O)NC(c1ccc(F)c(F)c1)C(C(C)=O)C(=O)OC (stereo not given)
inactive: Potency [10] | Potency [2] | Potency [5] | Potency [3] | Potency [4]

CC1(OC(=O)c2ccco2)C(=O)C=C2C=C(c3ccsc3)OC=C2C1=O (stereo not given)
inactive: Potency [10] | Potency [2] | Potency [5] | Potency [3] | Potency [4]
